Measured values as given in PubChem BioAssay AID991 (National Center for Advancing Translational Sciences (NCATS), 2007).
The source made the active and inactive calls. The rule behind the calls is not given here.

Target: Microtubule-associated protein tau (Homo sapiens) (UniProt P10636)
Experiment: Tau Fibrillization assay
Settings: His6-htau40 arachidonic acid fibrillization, TEM filament length; at 0.72 µM; stronger effect = lower value
From the text: NIH Molecular Libraries Screening Centers Network [MLSCN] NIH Chemical Genomics Center [NCGC] MLSCN Grant: 1 X01 MH079825-01 Assay Provider: Jeffrey A. Kuret, Ohio State University NCGC Assay Overview: A number of solution-based assays are available for quantifying the amount of aggregated protein, such as fluorescence spectroscopy, sedimentation, and static and laser light scattering. However, none of these methods allows direct visualization of filaments. Transmission electron microscopy (TEM) can complement these solution-based assays by providing information on filament morphology and length distributions. In vitro fibrillization of htau40 was performed in the presence or absence of selected compounds. The resultant filaments were detected after absorption onto formvar and carbon coated grids and examined by TEM. Random digital images of each experimental condition were obtained, imported into imaging software, and quantified for filament length and number.
NCGC Assay Protocol Summary Aggregation of His6-htau40 (5 uM final concentration) in assembly buffer was induced with arachidonic acid (50 uM final concentration) in the presence or absence of selected library compounds. Each compound was tested at IC50 and four times the IC50values as determined by the tau ThS binding assay. After incubation (18 h at 37 degrees Celsius), reactions were diluted 5-fold in distilled water and assayed by transmission electron microscopy as described previously (Necula and Kuret, 2004). […] 28(3), 251-60. Necula, M., Chirita, C. N., and Kuret, J. (2003) J. Biol. Chem. 278, 46674-46680.

Microtubule-associated protein tau (Homo sapiens), sequence (P10636 whole entry, looked up): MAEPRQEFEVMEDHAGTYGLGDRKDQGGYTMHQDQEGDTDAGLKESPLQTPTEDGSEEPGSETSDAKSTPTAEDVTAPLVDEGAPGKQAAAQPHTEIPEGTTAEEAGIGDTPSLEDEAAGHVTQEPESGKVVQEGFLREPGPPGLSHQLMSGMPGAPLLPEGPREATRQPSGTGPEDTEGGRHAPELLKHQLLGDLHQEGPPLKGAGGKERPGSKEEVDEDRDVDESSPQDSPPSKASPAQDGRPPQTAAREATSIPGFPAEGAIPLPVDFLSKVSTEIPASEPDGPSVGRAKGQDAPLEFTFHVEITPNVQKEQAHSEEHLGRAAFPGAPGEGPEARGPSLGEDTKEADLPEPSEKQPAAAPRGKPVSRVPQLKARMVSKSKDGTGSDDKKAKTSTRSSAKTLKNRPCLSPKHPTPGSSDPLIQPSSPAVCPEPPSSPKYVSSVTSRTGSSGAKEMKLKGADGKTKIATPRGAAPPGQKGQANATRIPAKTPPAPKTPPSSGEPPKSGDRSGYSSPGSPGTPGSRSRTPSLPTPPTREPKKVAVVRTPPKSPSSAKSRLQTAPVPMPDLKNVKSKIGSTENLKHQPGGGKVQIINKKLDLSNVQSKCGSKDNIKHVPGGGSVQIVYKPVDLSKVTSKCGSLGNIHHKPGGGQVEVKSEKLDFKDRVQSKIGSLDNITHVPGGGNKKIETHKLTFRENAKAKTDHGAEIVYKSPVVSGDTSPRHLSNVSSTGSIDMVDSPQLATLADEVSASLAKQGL

SMILES | filament length
CN(C)c1ccc(C(=C2C=CC(=[N+](C)C)C=C2)c2ccc(N(C)C)cc2)cc1 | 50.3% (active)

Same assay, conditions: His6-htau40 arachidonic acid fibrillization, TEM filament length; at 0.76 µM; stronger effect = lower value

SMILES | filament length
Cc1cc(-c2ccc(N=Nc3ccc4c(S(=O)(=O)O)cc(S(=O)(=O)O)c(N)c4c3O)c(C)c2)ccc1N=Nc1ccc2c(S(=O)(=O)O)cc(S(=O)(=O)O)c(N)c2c1O | 91.8% (inactive)

Same assay, conditions: His6-htau40 arachidonic acid fibrillization, TEM filament length; at 4 µM; stronger effect = lower value

SMILES | filament length
CN(C)c1ccc(/C=C2/C(=O)Nc3ccccc32)cc1 | 41.8% (active)

Same assay, conditions: His6-htau40 arachidonic acid fibrillization, TEM filament length; at 6.4 µM; stronger effect = lower value

SMILES | filament length
N=C1C=CC(=C(c2ccc(N)cc2)c2ccc(N)cc2)C=C1 | 50.8% (active)

Same assay, conditions: His6-htau40 arachidonic acid fibrillization, TEM filament length; at 8.2 µM; stronger effect = lower value

SMILES | filament length
COc1cccc2c1C(=N)c1c(O)c3c(c(O)c1C2=O)C[C@](O)(C(C)=O)C[C@@H]3O[C@H]1C[C@H](N)[C@@H](O)[C@H](C)O1 | 86.9% (inactive)

Same assay, conditions: His6-htau40 arachidonic acid fibrillization, TEM filament length; at 8.4 µM; stronger effect = lower value

SMILES | filament length
Cc1ccc2nc(-c3ccc(N=Nc4cc(S(=O)(=O)O)c5ccccc5c4O)cc3)sc2c1S(=O)(=O)O | 111% (inactive)

Same assay, conditions: His6-htau40 arachidonic acid fibrillization, TEM filament length; filament length at lower concentration; at 0.18 µM; stronger effect = lower value

SMILES | filament length
CN(C)c1ccc(C(=C2C=CC(=[N+](C)C)C=C2)c2ccc(N(C)C)cc2)cc1 | 109%

Same assay, conditions: His6-htau40 arachidonic acid fibrillization, TEM filament length; filament length at lower concentration; at 0.19 µM; stronger effect = lower value

SMILES | filament length
Cc1cc(-c2ccc(N=Nc3ccc4c(S(=O)(=O)O)cc(S(=O)(=O)O)c(N)c4c3O)c(C)c2)ccc1N=Nc1ccc2c(S(=O)(=O)O)cc(S(=O)(=O)O)c(N)c2c1O | 116%

Same assay, conditions: His6-htau40 arachidonic acid fibrillization, TEM filament length; filament length at lower concentration; at 1 µM; stronger effect = lower value

SMILES | filament length
CN(C)c1ccc(/C=C2/C(=O)Nc3ccccc32)cc1 | 94.5%

Same assay, conditions: His6-htau40 arachidonic acid fibrillization, TEM filament length; filament length at lower concentration; at 1.6 µM; stronger effect = lower value

SMILES | filament length
N=C1C=CC(=C(c2ccc(N)cc2)c2ccc(N)cc2)C=C1 | 114%

Same assay, conditions: His6-htau40 arachidonic acid fibrillization, TEM filament length; filament length at lower concentration; at 2.1 µM; stronger effect = lower value

SMILES | filament length
COc1cccc2c1C(=N)c1c(O)c3c(c(O)c1C2=O)C[C@](O)(C(C)=O)C[C@@H]3O[C@H]1C[C@H](N)[C@@H](O)[C@H](C)O1 | 91.3%
Cc1ccc2nc(-c3ccc(N=Nc4cc(S(=O)(=O)O)c5ccccc5c4O)cc3)sc2c1S(=O)(=O)O | 100%
